# High-throughput results: PubChem, National Center for Advancing Translational Sciences (NCATS)
# Only some compounds are listed: those with a hit (about 10% of all), similar ones and a draw of the others.
# HEK293 tox – kills HEK 293 cells; hit rate 6.6% among 94,000; AID 1345083; Potency, µM (titrated, usually from 115 µM), for inactives: at the highest dose activity change, negative = cytotoxicity, most hits filed as inhibitors; HEK 293 viability, ATP luminescence (CellTiter-Glo), 48-72 h; also: nearly all actives have a fitted effect of over 60% in size
#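 CellTiter-Glo luminescence (cellular ATP) was read after 48 or 72 hr of compound exposure at 37 degree Celsius. Cells were HEK 293 plated at 250 cells/well.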
# FLuc inh – blocks purified firefly luciferase enzyme activity. hit rate 2.5% among 76,000. Potency, µM (highest dose often 115 µM), actives largely listed as inhibitors. purified P. pyralis luciferase, luminescence, biochemical. P08659; also: nearly all actives have a fitted effect of over 65% in size
# Target sequence (P08659 whole entry, looked up): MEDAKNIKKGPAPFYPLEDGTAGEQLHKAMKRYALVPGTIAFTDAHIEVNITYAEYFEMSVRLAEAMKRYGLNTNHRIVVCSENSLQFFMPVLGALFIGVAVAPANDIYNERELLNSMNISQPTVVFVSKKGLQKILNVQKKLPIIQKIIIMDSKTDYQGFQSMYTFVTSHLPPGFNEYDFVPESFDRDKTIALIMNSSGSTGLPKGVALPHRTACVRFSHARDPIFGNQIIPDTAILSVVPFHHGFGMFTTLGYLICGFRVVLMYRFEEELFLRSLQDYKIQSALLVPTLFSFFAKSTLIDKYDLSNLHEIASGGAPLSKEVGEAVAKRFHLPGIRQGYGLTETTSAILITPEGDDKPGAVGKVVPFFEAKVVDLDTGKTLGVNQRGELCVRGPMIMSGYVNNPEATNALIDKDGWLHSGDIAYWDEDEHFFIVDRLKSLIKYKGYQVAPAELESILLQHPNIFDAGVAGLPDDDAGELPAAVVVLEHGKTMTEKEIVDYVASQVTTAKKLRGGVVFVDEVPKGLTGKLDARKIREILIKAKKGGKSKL
#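 Biochemical qHTS: compound (6-point titration) added to 10uM D-luciferin plus 10uM ATP in Tris acetate pH 7.5 buffer with Mg, Tween-20 and BSA, then purified enzyme at 10nM; light output imaged.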
# hNpr1 antagonist – human Npr1 receptor antagonism; HEK293 hNpr1 GloSensor cGMP, ANP-stimulated luminescence; Potency, µM (doses to about 46.3 µM), without a hit: at the top dose activity change, negative = inhibition, actives largely listed as inhibitors; hit rate 1.6% among 76,000; calls by dose curve; also: nearly all actives have a fitted effect of over 60% in size
#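 HEK293 cells stably expressing human Npr1 and cGMP GloSensor pGS-40F, loaded 2 h with 2% GloSensor reagent, given compound 30 min at room temperature. Luminescence read before and 20 min after 0.1 nM hNppA.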
# NIH3T3 tox – kills NIH 3T3 cells; Potency, µM (doses to about 96.7 µM), without a hit: at the top dose activity change, negative = cytotoxicity, usual class: inhibitors; NIH 3T3 viability, CellTiter-Glo ATP luminescence, 48-72 h; hit rate 4.3% among 94,000; also: nearly all actives have a fitted effect of over 55% in size
#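 Cells were seeded at 400 per well, treated with pin-transferred compound, and kept 48 or 72 hr at 37 °C before CellTiter-Glo addition and luminescence imaging of cellular ATP.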
# GPT2 inhibitor – GPT2 alanine aminotransferase inhibition | Recombinant GPT2, coupled pyruvate oxidase/HRP Amplex Red fluorescence | Potency, µM (titrated, usually from 57.7 µM), for the others: at the highest dose activity change, negative = inhibition, actives largely listed as inhibitors | hit rate 0.25% among 100,000; also: nearly all actives have a fitted effect of over 60% in size
#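 Inhibition is scored from Amplex Red fluorescence generated when pyruvate oxidase and HRP act on pyruvate released by GPT2. Reactions contain 10ng/uL enzyme, 250uM a-KG and 2mM L-alanine and run 30 min at room temperature.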
# * marks the source's active call; other numbers are inactive results; i = inactive; ? = inconclusive; nt = not tested or not shown; [ ] = another dose, or the depositor's remark. Unless noted, calls follow the shape of the dose curve; as a rule, active = well fitted curve in the direction sought with a large enough effect; inconclusive = small, poorly fitted or top-dose-only effect, or another doubt; inactive = no such curve, though single readings can be large; an effect the other way counts as inactive or inconclusive. % is scaled to controls: 0 for no effect and ±100 for the full control effect; potency is read from the fitted curve at half-maximal effect.
SMILES,HEK293 tox,FLuc inh,hNpr1 antagonist,NIH3T3 tox,GPT2 inhibitor
O=C(N[C@H]1CCN2C(=O)c3cc(/C=C/c4ccccc4)ccc3NC(=O)[C@H]12)C1CCCC1,?,i,-12%[70.6 µM],?,0%[88.5 µM]
O=C1CCN(S(=O)(=O)c2ccccc2)CCCC(C(=O)NCc2ccc(F)cc2)CCN1 (centres undefined),i,i,1%,i,3%
COc1ccc(-n2cc(-c3ccnc(N(C)Cc4cnccn4)n3)cn2)cc1,?,?,1%,?,1%
C#CCNC(=O)c1cc(-c2cccc(C(F)(F)F)c2)c2cccn2n1,?,nt,nt,50µM*,i
COc1ccc(C(=O)N2CCC3(CC2)CC(=O)c2ccc(Cl)cc2O3)cc1,50µM*,i,-10%,?,?
COc1ccccc1-c1cccc(CN2CCCC(C(=O)NCc3cccnc3)C2)c1 (centres undefined),?,nt,nt,35µM*,i
COCCn1cnnc1C(C)Nc1nc(C(C)C)nc2c1cnn2C (centres undefined),i,i,3%,0%,-9%
CCC(=O)NC[C@@H]1CC[C@H]2C[C@@H]1C2(C)C,-11%[230 µM],i,6%[70.6 µM],-27%[174 µM],i
COc1ccc(-c2cccc(C(=O)N3CCC(NC(=O)c4ccccc4OC)CC3)c2)nn1,28µM*,nt,nt,-19%,nt
O=C(NC1CCN(c2ccnc3ccnn23)CC1)C1CCCC1,-18%[172 µM],nt,nt,-10%[138 µM],i
CC(C)c1ccc([S+](=O)([O-])c2nnn3c2nc(NCc2ccncc2)c2ccccc23)cc1,50µM*,nt,nt,40µM*,i
N#Cc1cccc(CN2Cc3[nH]cnc3C[C@H]2c2nc(-c3cccc([N+](=O)[O-])c3)no2)c1,?,i,-11%[70.6 µM],?,i
CN1CCCCC(CC(=O)O)C1=O (centres undefined),2%,i,2%,0%,-1%
COc1cccc(CN2CCCOCCNC(=O)[C@@H]3CCCC[C@@H]32)c1,-5%,i,-20%,i,i
O=C(c1ccc2ccccc2n1)N1CCC(N2CC3CC(C2)[C@H]2CCCC(=O)N2C3)CC1 (some centres undefined),-4%,i,2%,i,i
O=C(Cc1ccccc1)NCc1ccnc2[nH]ccc12,-3%[172 µM],35µM*,-15%[70.6 µM],-5%[138 µM],i
CCCOc1ccc(CNC(=O)CCn2ccn3nc4c(c3c2=O)CCCC4)cc1,?,i,-2%,-17%,-9%
COC1CCN(C(=O)c2ccnc(-c3nnc4ccc(N(C)c5ccccc5)nn34)c2)CC1,?,i,-6%,3.5µM*,-9%
COCCn1c(=O)c2c(n1Cc1ccccc1)CN(C(=O)COc1ccccc1)CC2,i,i,-2%[70.6 µM],22µM*,1%[88.5 µM]
O=C1COc2ccc(-c3ccc(F)cc3)nc2CN1Cc1ccccc1F,100µM*,i,-22%[70.6 µM],?,0%[88.5 µM]
COC(=O)[C@@H]1Cc2c([nH]c3ccccc23)[C@H]2C[C@@H](NCCO)C[C@@H](c3ccc(F)cc3)N21,28µM*,i,2%,28µM*,-4%
OCC1(CN2CCCC2)CCN(Cc2ccc(Cl)cc2)CC1,?,i,2%,?,3%
c1ccc(Nc2cnc3ccc(N4CCOCC4)nn23)cc1,112µM*,i,-17%[70.6 µM],?,?
CCCN1CCN(C(=O)c2ccc3c(c2)n(Cc2ccc(F)cc2)c(=O)c2ccnn23)CC1,?,i,-1%,-22%,i
COc1ccccc1CN1CCC[C@H]1c1nc(-c2ccc(F)cn2)no1,18µM*,i,4%[70.6 µM],-21%[174 µM],3%[88.5 µM]
SMILES,HEK293 tox,FLuc inh,hNpr1 antagonist,NIH3T3 tox,GPT2 inhibitor
COc1ccccc1-c1ccc(CN2CCC(N[S+](=O)([O-])c3cccc(C(F)(F)F)c3)C2)cc1 (centres undefined),20µM*,nt,nt,13µM*,nt
CC(=O)c1cc(C(=O)NCc2c(C)ncc3c2CCNC3)[nH]n1,-9%,i,1%,5%,-1%
O=C(NC1CC1)c1nc(-c2cccc(C(F)(F)F)c2)c2cnccn12,79µM*,i,-5%,-24%,i
CC1=C[C@@H](CNc2ccccn2)[C@H](C(C)C)C[C@H]1Cc1nnc(-c2cncn2C)o1,63µM*,i,-14%[70.6 µM],?,3%[88.5 µM]
CC(C)c1ccc(CN2CCCC3(CCN(c4ncccc4C(N)=O)C3)C2)cc1 (centres undefined),40µM*,i,-7%,?,i
O=C1CC2(CCN(Cc3ccc(F)cc3)CC2)Oc2ccccc21,50µM*,i,-1%[70.6 µM],?,2%[88.5 µM]
COc1ccc(-c2ccnc3nc(Cc4cc(F)cc(F)c4)nn23)c(F)c1,40µM*,i,-7%,?,-3%
O=[S+]([O-])(c1ccccc1)N1CCN(Cc2ccccc2-c2cccnc2)CC1,35µM*,nt,nt,?,2%
Cn1cc(-c2cc3c(ccn3Cc3ccncc3)c(N3CCOCC3)n2)cn1,-11%[172 µM],i,-1%[70.6 µM],?,i
COCCN1Cc2[nH]nc(-c3ccc(OC)c(F)c3)c2CC1=O,2%[172 µM],i,3%[70.6 µM],79µM*,-5%[88.5 µM]
CN(Cc1ccc(-c2ccccc2)cc1)C(=O)c1ccccc1,?,?,?,?,i
CN1C[C@@H](NC(=O)c2cccs2)C[C@H]1c1nc(-c2ccc(F)cc2)no1,89µM*,i,-30%[70.6 µM],?,-6%[88.5 µM]
CCOc1ccccc1NC(=O)N[C@H](Cc1ccccc1)C(=O)N1CCOCCNC(=O)CC1,-18%,i,1%,-11%,i
COc1ccc(NC(=O)[C@@H]2C[C@H](c3ccc(F)cc3)N(Cc3ccccc3Cl)C2)cn1,28µM*,i,-30%[70.6 µM],22µM*,-3%[88.5 µM]
CN1C(=O)c2cccn2CC1CNC(=O)c1cc(-c2ccccc2)n[nH]1 (centres undefined),-4%,i,0%,-28%,i
COc1ccc(OCC(=O)N2CCC(Cc3nc(-c4cnccn4)no3)CC2)cc1,-5%,i,-2%,?,i
Cc1cc(NC(=O)c2ccc3c(c2)OCCN(C2CCC2)C3)ccc1F,?,22µM*,-24%[70.6 µM],?,-2%[88.5 µM]
CC(C)NC(=O)C1CCc2nnc(C3CCN(C(=O)c4ccc(Cl)cc4Cl)CC3)n21 (centres undefined),i,nt,nt,-1%,i
COCCN1Cc2ccccc2N(CC(O)Cc2ccccc2)CCC1=O (centres undefined),?,nt,nt,-20%,nt
COc1ccc(C(=O)N2CCC(C(=O)N3CCC(N4Cc5cccn5C4=O)CC3)CC2)cc1,-27%,nt,nt,-29%,i
